The term AC50 denotes the midpoint of the concentration-response curve, whichever way the signal moves.

Each structure is given as a SMILES string. Records with an inconclusive call do not appear. Activity calls are given as the source filed them. Rule for the calls, unless noted: active = hit-call score of the fitted dose curve at least 0.9, where 1 is the maximum; inconclusive = response in the unintended direction; inactive = score below 0.9.

Assay [1] can be described thus: BSK_4H_Eotaxin3: BioMAP Diversity Plus: 4H Assay for Eotaxin 3 Biomarker Activity (AID 2283000; active = hit-call score of the fitted dose curve at least 0.9, where 1 is the maximum; inactive = score below 0.9;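 note: CCL26 protein level quantified by ELISA in parallel with SRB cytotoxicity check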). The following applies: primary human endothelial cells (HUVEC); actives raise or lower the signal. The method, boiled down: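 Readout is Eotaxin-3 (CCL26) level by ELISA in primary human umbilical vein endothelial cells harvested 24 h after chemical exposure; activity fitted in both directions against DMSO control.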

Assay [2] addresses human Peroxisome Proliferator-activated Receptor delta (PPARd), PPARD (gene 5467) (UniProt Q03181). Put plainly: ATG_PPARd_TRANS: Attagene TRANS-FACTORIAL HepG2 Assay for human Peroxisome Proliferator-activated Receptor delta (PPARd) (AID 2283002). The method, boiled down: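 Fluorescence from capillary electrophoresis of labelled RT-PCR reporter fragments gives the signal; DMSO sets baseline. Cells: HepG2 transiently carrying GAL4-UAS reporter units plus chimeric nuclear receptor-Gal4 proteins, exposed to chemicals for 24 h.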

Assay [3] has as its target human Retinoic Acid Receptor beta (RARb), RARB (gene 5915) (UniProt P10826). Put plainly: ATG_RARb_TRANS: Attagene TRANS-FACTORIAL HepG2 Assay for human Retinoic Acid Receptor beta (AID 2283004). In a few lines: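 Readout is reporter mRNA induction: RNA reverse-transcribed, PCR-amplified, FAM-labelled, HpaI-cut and resolved by capillary electrophoresis. Transiently transfected HepG2 cells carrying exogenous NR–Gal4 chimeras were dosed for 24 h; activity fitted upward relative to DMSO.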

The target in assay [4] is Retinoic acid receptor alpha (Homo sapiens) (UniProt P10276). The assay is described as follows: ATG_RARa_TRANS: Attagene TRANS-FACTORIAL HepG2 Assay for human Retinoic Acid Receptor alpha (RARa) (AID 2283005). In a few lines:
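HepG2 transiently transfected with multiplex GAL4-UAS reporter units including a human RARa–GAL4 chimera; 24 h compound exposure. Reporter mRNA quantified by RT-PCR, 6-FAM labeling and capillary electrophoresis; gain of signal versus DMSO.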

A short description of assay [5]: BSK_3C_Proliferation: Cell Proliferation Assessment in the BioMAP Diversity Plus: 3C Assay (AID 2283006; active = hit-call score of the fitted dose curve at least 0.9, where 1 is the maximum; inactive = score below 0.9). The following applies: primary human endothelial cells (HUVEC). In a few lines:
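Subconfluent HUVEC (3C system) cultured with chemical; relative cell number read at 48 h by sulforhodamine B total-protein staining (0.1% SRB after 10% TCA fixation, 560 nm). Bidirectional fit relative to DMSO.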

The target of assay [6] is Peroxisome proliferator-activated receptor gamma (Homo sapiens) (UniProt P37231). The assay is described as follows: ATG_PPARg_TRANS: Attagene TRANS-FACTORIAL HepG2 Assay for human Peroxisome Proliferator-activated Receptor-gamma (PPARg) (AID 2283007). The method, boiled down:
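After 24 h of chemical exposure, transfected HepG2 cells carrying PPARγ-Gal4 chimera reporter constructs are lysed for RNA. Reporter transcripts are measured by RT-PCR and capillary electrophoresis with fluorescent labelling, and gain of signal is fitted versus DMSO.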

The target in assay [7] is Nuclear receptor subfamily 1 group I member 2 (Homo sapiens) (UniProt O75469). Put plainly: ATG_PXR_TRANS: Attagene TRANS-FACTORIAL HepG2 Assay for human Pregnane X Receptor (PXR) (AID 2283008). The method, boiled down: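 HepG2 cells transiently transfected with GAL4-UAS reporter units and PXR-Gal4 chimera, exposed 24 h. Reporter mRNA quantified by RT-PCR, fluorescent labelling, HpaI digestion and capillary electrophoresis; gain of signal vs DMSO.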
Chain of Nuclear receptor subfamily 1 group I member 2 (Homo sapiens) (O75469 whole entry, looked up, the tested form may be a part): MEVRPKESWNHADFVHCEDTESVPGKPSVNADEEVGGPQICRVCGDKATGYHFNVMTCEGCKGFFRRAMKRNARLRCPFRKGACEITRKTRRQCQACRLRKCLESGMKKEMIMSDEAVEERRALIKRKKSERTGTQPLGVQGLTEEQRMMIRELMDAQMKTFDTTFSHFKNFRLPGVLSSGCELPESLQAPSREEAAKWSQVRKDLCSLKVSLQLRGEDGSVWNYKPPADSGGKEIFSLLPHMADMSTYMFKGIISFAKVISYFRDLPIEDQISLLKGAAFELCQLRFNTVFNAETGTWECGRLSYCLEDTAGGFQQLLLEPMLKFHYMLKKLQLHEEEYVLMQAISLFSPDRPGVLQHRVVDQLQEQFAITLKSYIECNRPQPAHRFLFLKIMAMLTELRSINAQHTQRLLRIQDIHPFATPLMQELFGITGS

For assay [8], the target named is human Retinoic Acid Receptor gamma (RARg), RARG (gene 5916) (UniProt P13631). The assay is described as follows: ATG_RARg_TRANS: Attagene TRANS-FACTORIAL HepG2 Assay for human Retinoic Acid Receptor gamma (RARg) (AID 2283009). In a few lines: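 HepG2 transiently transfected with GAL4-UAS reporter units and chimeric NR-Gal4 constructs; 24 h compound exposure. Reporter mRNA quantified by RT-PCR, FAM labeling, HpaI digestion and capillary electrophoresis; gain-of-signal versus DMSO.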
Chain of human Retinoic Acid Receptor gamma (RARg), RARG (gene 5916) (P13631 whole entry, looked up, the tested form may be a part): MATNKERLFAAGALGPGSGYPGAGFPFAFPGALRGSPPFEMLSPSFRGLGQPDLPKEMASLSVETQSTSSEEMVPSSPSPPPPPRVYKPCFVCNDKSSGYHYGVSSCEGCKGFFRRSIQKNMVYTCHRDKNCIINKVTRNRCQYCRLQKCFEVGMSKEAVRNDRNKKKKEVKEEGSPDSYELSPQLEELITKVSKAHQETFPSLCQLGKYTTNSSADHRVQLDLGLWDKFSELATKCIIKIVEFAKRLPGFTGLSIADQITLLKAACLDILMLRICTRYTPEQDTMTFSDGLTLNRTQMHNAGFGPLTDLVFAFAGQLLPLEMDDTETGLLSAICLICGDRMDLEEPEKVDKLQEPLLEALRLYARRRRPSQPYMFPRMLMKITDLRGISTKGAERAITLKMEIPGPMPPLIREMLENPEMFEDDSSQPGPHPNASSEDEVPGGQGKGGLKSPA

Assay [9] deals with human Peroxisome Proliferator-activated Receptor alpha (PPARa), PPARA (gene 5465) (UniProt Q07869). Put plainly: ATG_PPARa_TRANS: Attagene TRANS-FACTORIAL HepG2 Assay for human Peroxisome Proliferator-activated Receptor alpha (PPARa) (AID 2283001).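 For AC50: potency for gain of reporter signal over DMSO so agonist or activator.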 The method, boiled down: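 HepG2 cells transiently transfected with multiplexed GAL4-UAS reporters driven by exogenous chimeric NR-Gal4 proteins; reporter mRNA measured after 24 h dosing. Read-out by RT-PCR, 6-FAM labelling, HpaI digestion and capillary electrophoresis; gain of signal versus DMSO.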
Chain of human Peroxisome Proliferator-activated Receptor alpha (PPARa), PPARA (gene 5465) (Q07869 whole entry, looked up, the tested form may be a part): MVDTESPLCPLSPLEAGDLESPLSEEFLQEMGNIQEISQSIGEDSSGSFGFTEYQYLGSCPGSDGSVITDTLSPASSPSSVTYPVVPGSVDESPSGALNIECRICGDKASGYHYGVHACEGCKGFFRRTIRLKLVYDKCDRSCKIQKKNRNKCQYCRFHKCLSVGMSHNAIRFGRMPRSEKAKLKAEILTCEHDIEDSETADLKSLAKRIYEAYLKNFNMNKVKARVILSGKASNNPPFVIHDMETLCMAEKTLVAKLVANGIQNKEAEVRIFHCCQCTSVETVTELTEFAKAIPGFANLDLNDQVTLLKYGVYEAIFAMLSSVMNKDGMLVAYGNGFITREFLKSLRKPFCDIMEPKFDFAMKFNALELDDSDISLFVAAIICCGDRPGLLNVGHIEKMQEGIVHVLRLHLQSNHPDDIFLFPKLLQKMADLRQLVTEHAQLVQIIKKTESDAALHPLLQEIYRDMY

Chain of human Retinoic Acid Receptor beta (RARb), RARB (gene 5915) (P10826 whole entry, looked up, the tested form may be a part): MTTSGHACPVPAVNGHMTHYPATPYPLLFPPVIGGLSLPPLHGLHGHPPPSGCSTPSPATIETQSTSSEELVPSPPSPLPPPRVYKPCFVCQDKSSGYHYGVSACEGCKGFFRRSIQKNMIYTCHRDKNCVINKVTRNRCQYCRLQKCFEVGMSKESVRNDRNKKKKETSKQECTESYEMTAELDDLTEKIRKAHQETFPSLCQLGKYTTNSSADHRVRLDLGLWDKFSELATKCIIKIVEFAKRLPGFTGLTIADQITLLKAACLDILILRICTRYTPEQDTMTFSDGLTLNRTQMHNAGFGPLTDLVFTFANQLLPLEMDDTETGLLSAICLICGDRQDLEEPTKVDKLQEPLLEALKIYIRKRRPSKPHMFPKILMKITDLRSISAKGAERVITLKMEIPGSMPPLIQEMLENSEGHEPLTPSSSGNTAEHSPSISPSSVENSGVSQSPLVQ
Chain of Peroxisome proliferator-activated receptor gamma (Homo sapiens) (P37231 whole entry, looked up, the tested form may be a part): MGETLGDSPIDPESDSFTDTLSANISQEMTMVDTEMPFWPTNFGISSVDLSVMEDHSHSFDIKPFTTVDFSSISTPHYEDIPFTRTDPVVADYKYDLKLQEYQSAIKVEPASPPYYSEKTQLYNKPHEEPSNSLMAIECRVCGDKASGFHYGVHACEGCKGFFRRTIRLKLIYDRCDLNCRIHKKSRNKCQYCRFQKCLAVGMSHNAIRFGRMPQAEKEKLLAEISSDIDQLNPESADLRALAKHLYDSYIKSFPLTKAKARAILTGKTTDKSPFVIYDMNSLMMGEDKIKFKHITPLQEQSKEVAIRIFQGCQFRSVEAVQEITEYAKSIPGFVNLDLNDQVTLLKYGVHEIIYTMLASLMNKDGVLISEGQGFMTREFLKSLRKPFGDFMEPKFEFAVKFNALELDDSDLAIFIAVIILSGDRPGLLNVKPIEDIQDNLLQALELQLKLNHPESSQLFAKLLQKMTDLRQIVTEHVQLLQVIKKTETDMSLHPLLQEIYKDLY
Chain of Retinoic acid receptor alpha (Homo sapiens) (P10276 whole entry, looked up, the tested form may be a part): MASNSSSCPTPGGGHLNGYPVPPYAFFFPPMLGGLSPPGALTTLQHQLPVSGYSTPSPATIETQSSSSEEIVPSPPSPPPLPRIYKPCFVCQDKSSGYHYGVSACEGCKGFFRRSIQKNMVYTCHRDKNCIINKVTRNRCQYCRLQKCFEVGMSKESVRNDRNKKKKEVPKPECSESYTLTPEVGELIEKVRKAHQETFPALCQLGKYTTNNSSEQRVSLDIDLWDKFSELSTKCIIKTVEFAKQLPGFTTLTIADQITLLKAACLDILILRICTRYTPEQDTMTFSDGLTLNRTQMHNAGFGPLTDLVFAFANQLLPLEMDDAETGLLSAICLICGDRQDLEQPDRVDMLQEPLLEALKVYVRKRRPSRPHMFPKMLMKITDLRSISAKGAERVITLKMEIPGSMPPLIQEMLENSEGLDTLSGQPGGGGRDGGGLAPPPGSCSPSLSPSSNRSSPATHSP
Chain of human Peroxisome Proliferator-activated Receptor delta (PPARd), PPARD (gene 5467) (Q03181 whole entry, looked up, the tested form may be a part): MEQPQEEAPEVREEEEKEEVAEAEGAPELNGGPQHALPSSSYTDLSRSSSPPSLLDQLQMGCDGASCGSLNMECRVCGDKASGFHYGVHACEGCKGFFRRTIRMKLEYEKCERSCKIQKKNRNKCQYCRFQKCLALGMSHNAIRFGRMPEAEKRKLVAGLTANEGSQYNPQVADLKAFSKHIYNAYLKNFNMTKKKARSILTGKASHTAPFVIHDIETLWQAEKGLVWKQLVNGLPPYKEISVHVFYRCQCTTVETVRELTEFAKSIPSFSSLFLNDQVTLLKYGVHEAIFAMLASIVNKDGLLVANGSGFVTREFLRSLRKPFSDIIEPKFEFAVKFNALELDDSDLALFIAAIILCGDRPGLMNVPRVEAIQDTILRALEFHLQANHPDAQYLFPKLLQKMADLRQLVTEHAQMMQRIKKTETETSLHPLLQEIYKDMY

As for `CCNc1nc(NC(C)(C)C)nc(OC)n1`, the outcome in assay [1], in assay [2], in [3], in [4], in [5] and in assay [6] was inactive. Besides, the outcome in [8] was inactive. In addition, the AC50 in assay [7] is 3.89 µM (active).

Consider `COC(C=C(C)CCC=C(C)C)OC`, for which the compound was classed as inactive in [9], in assay [2] and in assay [7]. The half-maximal activity concentration (AC50) in [6] was 57.2 µM (active).

For the compound `c1ccc2cnccc2c1`, the outcome in assay [9], in [2], in [6] and in [7] was inactive.

Regarding `COC(=O)c1ccc(C(=O)OC)c(C(=O)OC)c1`, the AC50 was 12.6 µM (active) in assay [9] and 34.5 µM (active) in assay [6]. The compound was classed as inactive in assay [2], in assay [4] and in assay [7].

Take `Nc1ccc(O)c([N+](=O)[O-])c1`: the outcome in assay [9], in [2], in [6] and in assay [7] was inactive.

Take `CCCCCC[C@@H](O)C/C=C\CCCCCCCC(=O)OCC(O)CO` (some centres undefined): the half-maximal activity concentration (AC50) in assay [9] is 15.3 µM (active); in assay [2] it was 27.7 µM (active); in assay [6], 57.8 µM (active). Further, the compound was classed as inactive in assay [3], in assay [4], in assay [7] and in assay [8].

As for `Oc1ccc(-c2ccccc2)c(Cl)c1`, the AC50 is 41.1 µM (active) in assay [9] and 39.9 µM (active) in assay [6]. For the same compound, the compound was classed as inactive in [2] and in assay [7].

As to `O=S(=O)(O)c1ccc(N=Nc2c(O)ccc3ccccc23)cc1`, the result in [9], in assay [3], in assay [4] and in assay [6] was inactive.

For the compound `Clc1cccnc1`, the result in assay [9], in [2], in assay [3], in [4] and in [8] was inactive.

Consider `NC(=O)Nc1ccccc1`, for which the compound was called inactive in [9] and in assay [3].

For `CCCC1CCCC(=O)O1` (centres undefined), the result in assay [9], in [2], in assay [3] and in assay [7] was inactive. Besides, in assay [6], the half-maximal activity concentration (AC50) was 23.4 µM (active).

In the case of `CCCCCCCCCC[N+](C)(CCCCCCCCCC)CCC[Si](OC)(OC)OC`, the result in assay [9], in assay [2], in [6] and in [7] was inactive.

Turning to `O=C(O)/C=C/c1ccccc1`, the compound was called inactive in assay [9], in assay [2], in assay [6] and in [7].

As for `Cc1ccc2c(c1)CCCN2`, the result in assay [9], in [2], in assay [3], in [6] and in assay [7] was inactive.

In the case of `C=C(C)C(=O)OCC(O)COc1ccc(C(C)(C)c2ccc(OCC(O)COC(=O)C(=C)C)cc2)cc1` (centres undefined), the compound was called inactive in [9], in assay [2] and in assay [8]. Also, the AC50 in assay [6] is 7.32 µM (active); in assay [7] it was 6.93 µM (active).

As for `C/C=C/C=C/CCCCCCCO`, the compound was classed as inactive in assay [9] and in assay [7]. Further, the AC50 in [2] is 27.2 µM (active); in assay [6], 2.64 µM (active).

For the compound `CC(=O)OCCc1ccccc1`, the compound was classed as inactive in assay [9] and in [3].

Take `CC(=O)OCc1ccccc1`: the call in [9], in assay [2], in [3], in assay [6] and in assay [7] was inactive.

Consider `COC(=O)c1ccccc1C`, for which the outcome in [9], in [2] and in assay [6] was inactive.

For `Cc1cc(C)c(C=O)c(C)c1`, the outcome in assay [9], in assay [2] and in assay [6] was inactive. For the same compound, the AC50 in [7] is 7.01 µM (active).

As for `CC(C)c1ccc2ncccc2c1`, the result in [9], in assay [2], in assay [3], in [4] and in [8] was inactive. In addition, the AC50 in [7] was 21.4 µM (active).

Take `C1CCSC1`: the result in [9], in assay [2] and in assay [6] was inactive.

With `CCC(C)C(=O)OCCc1ccccc1` (centres undefined), the call in [9], in [2] and in assay [7] was inactive.

For `CCC(C)c1ccccc1` (centres undefined), the call in [9], in assay [2], in assay [6], in assay [7] and in assay [8] was inactive.

`CCCCCCCOC(=O)c1ccc(O)cc1`: the result in [9], in [3], in assay [4] and in [6] was inactive.

Turning to `Cc1c[nH]c(=O)[nH]c1=O`, the result in assay [9], in assay [2], in assay [4], in assay [7] and in assay [8] was inactive.

Turning to `COC(=O)C=Cc1ccccc1`, the result in [9], in assay [2], in [4], in assay [6], in assay [7] and in assay [8] was inactive.

Take `CCCCC/C=C\C/C=C\CCCCCCCC(=O)O`: the figures for the AC50 in assay [9] and in assay [6] were 28.9 µM (active) and 11.9 µM (active), respectively. In addition, the outcome in [2] and in [7] was inactive.

On to `CCCCCCCCCCCCC`, for which the call in assay [9], in [2], in assay [6] and in [7] was inactive.

For `CC(C)CC(=O)OCc1ccccc1`, the call in assay [9], in [2], in assay [6] and in assay [7] was inactive.

As to `O=S(=O)(O)c1ccc(Nc2nc(Nc3ccc(C=Cc4ccc(Nc5nc(Nc6ccc(S(=O)(=O)O)cc6)nc(N(CCO)CCO)n5)cc4S(=O)(=O)O)c(S(=O)(=O)O)c3)nc(N(CCO)CCO)n2)cc1`, the call in assay [9], in assay [2], in assay [4] and in assay [6] was inactive.

As for `CC1(C)C(=O)N(CO)C(=O)N1CO`, the outcome in assay [9], in assay [2], in assay [3], in assay [4], in [7] and in [8] was inactive.

In the case of `CC1(C)CCC[C@]2(C)[C@H]3CC(=O)O[C@]3(C)CC[C@@H]12`, the compound was classed as inactive in assay [9], in [2], in [4], in [6] and in assay [8]. The AC50 in [7] is 6.22 µM (active).

Consider `CCCCOC(=O)CCC(C)=O`, for which the compound was classed as inactive in assay [9], in assay [2], in [6] and in [7].

`CCC1COC(=O)O1` (centres undefined): the call in assay [9], in assay [2], in assay [3], in assay [6] and in assay [7] was inactive.

As to `O=C(O)c1cc(O)c2ccccc2c1O`, the compound was called inactive in assay [9], in assay [2] and in assay [8]. In addition, the results for the AC50 in [6] and in assay [7] were 9.25 µM (active) and 2.31 µM (active), respectively.

For the compound `C=CC(=O)O[C@H]1C[C@@H]2CC[C@@]1(C)C2(C)C`, the result in [9], in assay [2] and in [6] was inactive. In [7], the concentration at half-maximal activity (AC50) was 26.6 µM (active).

`Nc1ccc(C(=O)OCCCOC(=O)c2ccc(N)cc2)cc1`: the outcome in assay [9] was inactive. Further, the AC50 was 33.4 µM (active) in assay [6] and 19.6 µM (active) in assay [7].

These data come from PubChem BioAssay (EPA / NIEHS).
